Reference: the supplement of paper PMC12282887
± gives the standard deviation of the averaged measurements.

What was measured:
Experiment in all cases: promoter activity interaction Z-score (Lux/OD deviation from empty-vector control); higher = stronger promoter induction by the compound
[1] = system: E. coli BW25113 acrABp lux reporter
Method in brief: (§1)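 E. coli BW25113 luxCDABE reporter strains grew at 37°C in 40 µl LB Lennox in 384-well plates, with OD600 and luminescence read every 30 min for 12 h. After integration over 0–8 h for wild type or 1–9 h for deletion strains, wells under 10% of the median growth value were removed. Each score is the Z-transformed residual of growth-normalised luminescence fitted against a control.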

[2] = system: E. coli BW25113 micFp lux reporter
Method in brief: as §1

[3] = system: E. coli BW25113 ompFp lux reporter
Method in brief: as §1

[4] = system: E. coli BW25113 robp lux reporter
Method in brief: as §1

[5] = system: E. coli BW25113 soxSp lux reporter
Method in brief: as §1

[6] = system: E. coli BW25113 tolCp lux reporter
Method in brief: as §1

[7] = 13.7 µg/ml, genetic background: wild type
[8] = 13.7 µg/ml, genetic background: ΔmarA
[9] = 13.7 µg/ml, genetic background: Δrob
[10] = 13.7 µg/ml, genetic background: ΔsoxS
[11] = 27.5 µg/ml, genetic background: wild type
[12] = 27.5 µg/ml, genetic background: ΔmarA
[13] = 27.5 µg/ml, genetic background: Δrob
[14] = 27.5 µg/ml, genetic background: ΔsoxS
[15] = 54.9 µg/ml, genetic background: wild type
[16] = 54.9 µg/ml, genetic background: ΔmarA
[17] = 54.9 µg/ml, genetic background: Δrob
[18] = 54.9 µg/ml, genetic background: ΔsoxS
[19] = 109.8 µg/ml, genetic background: wild type
[20] = 109.8 µg/ml, genetic background: ΔmarA
[21] = 109.8 µg/ml, genetic background: Δrob
[22] = 109.8 µg/ml, genetic background: ΔsoxS

CNC[C@H](O)c1ccc(O)c(O)c1 [Adrenalin]
promoter activity interaction Z-score [1, 7]: -0.118 ± 0.26 | promoter activity interaction Z-score [1, 8]: -0.4 ± 0.56 | promoter activity interaction Z-score [1, 9]: 0.0418 ± 0.19 | promoter activity interaction Z-score [1, 10]: -0.382 ± 0.4 | promoter activity interaction Z-score [1, 11]: -0.0931 ± 0.1 | promoter activity interaction Z-score [1, 12]: 0.531 ± 0.016 | promoter activity interaction Z-score [1, 13]: -0.104 ± 0.11 | promoter activity interaction Z-score [1, 14]: -0.043 ± 0.052 | promoter activity interaction Z-score [1, 15]: -0.373 ± 0.29 | promoter activity interaction Z-score [1, 16]: 0.688 ± 0.54 | promoter activity interaction Z-score [1, 17]: -0.345 ± 0.12 | promoter activity interaction Z-score [1, 18]: -0.566 ± 0.013 | promoter activity interaction Z-score [1, 19]: -0.472 ± 0.26 | promoter activity interaction Z-score [1, 20]: 0.342 ± 0.19 | promoter activity interaction Z-score [1, 21]: 0.0555 ± 0.04 | promoter activity interaction Z-score [1, 22]: 0.539 ± 0.12 | promoter activity interaction Z-score [2, 7]: -0.11 ± 0.0085 | promoter activity interaction Z-score [2, 8]: -0.0104 ± 0.018 | promoter activity interaction Z-score [2, 9]: 0.263 ± 0.12 | promoter activity interaction Z-score [2, 10]: -0.351 ± 0.072 | promoter activity interaction Z-score [2, 11]: -0.259 ± 0.091 | promoter activity interaction Z-score [2, 12]: -0.0735 ± 0.14 | promoter activity interaction Z-score [2, 13]: 0.173 ± 0.31 | promoter activity interaction Z-score [2, 14]: 0.192 ± 0.11 | promoter activity interaction Z-score [2, 15]: -0.122 ± 0.19 | promoter activity interaction Z-score [2, 16]: 0.0635 ± 0.093 | promoter activity interaction Z-score [2, 17]: 0.189 ± 0.21 | promoter activity interaction Z-score [2, 18]: -0.508 ± 0.077 | promoter activity interaction Z-score [2, 19]: -0.426 ± 0.33 | promoter activity interaction Z-score [2, 20]: -0.136 ± 0.074 | promoter activity interaction Z-score [2, 21]: 0.0853 ± 0.074 | promoter activity interaction Z-score [2, 22]: -0.142 ± 0.14 | promoter activity interaction Z-score [3, 7]: 0.379 ± 0.018 | promoter activity interaction Z-score [3, 8]: -0.309 ± 0.22 | promoter activity interaction Z-score [3, 9]: -0.171 ± 0.37 | promoter activity interaction Z-score [3, 10]: -0.679 ± 0.25 | promoter activity interaction Z-score [3, 11]: 0.362 ± 0.017 | promoter activity interaction Z-score [3, 12]: 0.00142 ± 0.52 | promoter activity interaction Z-score [3, 13]: -0.0408 ± 0.55 | promoter activity interaction Z-score [3, 14]: -0.0291 ± 0.36 | promoter activity interaction Z-score [3, 15]: -0.597 ± 0.18 | promoter activity interaction Z-score [3, 16]: 0.175 ± 0.27 | promoter activity interaction Z-score [3, 17]: -1.07 ± 0.55 | promoter activity interaction Z-score [3, 18]: -0.961 ± 0.21 | promoter activity interaction Z-score [3, 19]: -0.0147 ± 0.25 | promoter activity interaction Z-score [3, 20]: -0.377 ± 0.44 | promoter activity interaction Z-score [3, 21]: -0.876 ± 1.6 | promoter activity interaction Z-score [3, 22]: -0.239 ± 0.22 | promoter activity interaction Z-score [4, 7]: -0.189 ± 0.26 | promoter activity interaction Z-score [4, 8]: -0.738 ± 0.13 | promoter activity interaction Z-score [4, 9]: -0.362 ± 0.49 | promoter activity interaction Z-score [4, 10]: -0.567 ± 0.17 | promoter activity interaction Z-score [4, 11]: 0.83 ± 0.5 | promoter activity interaction Z-score [4, 12]: -0.178 ± 0.0036 | promoter activity interaction Z-score [4, 13]: -0.489 ± 0.6 | promoter activity interaction Z-score [4, 14]: -0.00139 ± 0.12 | promoter activity interaction Z-score [4, 15]: -0.414 ± 0.15 | promoter activity interaction Z-score [4, 16]: -0.097 ± 0.33 | promoter activity interaction Z-score [4, 17]: -0.505 ± 1.8 | promoter activity interaction Z-score [4, 18]: -0.645 ± 0.021 | promoter activity interaction Z-score [4, 19]: -0.53 ± 0.61 | promoter activity interaction Z-score [4, 20]: -0.598 ± 0.62 | promoter activity interaction Z-score [4, 21]: -1.48 ± 0.78 | promoter activity interaction Z-score [4, 22]: -1.95 ± 0.2 | promoter activity interaction Z-score [5, 7]: 0.381 ± 0.43 | promoter activity interaction Z-score [5, 8]: 0.0748 ± 0.12 | promoter activity interaction Z-score [5, 9]: 0.425 ± 0.29 | promoter activity interaction Z-score [5, 10]: -0.181 ± 0.096 | promoter activity interaction Z-score [5, 11]: 0.23 ± 0.19 | promoter activity interaction Z-score [5, 12]: 0.131 ± 0.16 | promoter activity interaction Z-score [5, 13]: 0.208 ± 0.28 | promoter activity interaction Z-score [5, 14]: 0.264 ± 0.64 | promoter activity interaction Z-score [5, 15]: 0.0152 ± 0.17 | promoter activity interaction Z-score [5, 16]: -0.0453 ± 0.22 | promoter activity interaction Z-score [5, 17]: 0.121 ± 0.0073 | promoter activity interaction Z-score [5, 18]: -0.333 ± 0.19 | promoter activity interaction Z-score [5, 19]: -0.143 ± 0.091 | promoter activity interaction Z-score [5, 20]: -0.248 ± 0.045 | promoter activity interaction Z-score [5, 21]: 0.0524 ± 0.1 | promoter activity interaction Z-score [5, 22]: 0.0254 ± 0.36 | promoter activity interaction Z-score [6, 7]: -0.595 ± 0.65 | promoter activity interaction Z-score [6, 8]: -0.333 ± 0.39 | promoter activity interaction Z-score [6, 9]: 0.343 ± 0.15 | promoter activity interaction Z-score [6, 10]: -0.571 ± 0.34 | promoter activity interaction Z-score [6, 11]: -0.0385 ± 0.61 | promoter activity interaction Z-score [6, 12]: -0.394 ± 0.82 | promoter activity interaction Z-score [6, 13]: -0.578 ± 0.57 | promoter activity interaction Z-score [6, 14]: 1.04 ± 1.6 | promoter activity interaction Z-score [6, 15]: -0.749 ± 0.67 | promoter activity interaction Z-score [6, 16]: 0.176 ± 0.046 | promoter activity interaction Z-score [6, 17]: -0.0706 ± 0.3 | promoter activity interaction Z-score [6, 18]: 0.0714 ± 0.89 | promoter activity interaction Z-score [6, 19]: -0.414 ± 0.029 | promoter activity interaction Z-score [6, 20]: -0.30805 ± 0.0003 | promoter activity interaction Z-score [6, 21]: -0.0487 ± 0.27 | promoter activity interaction Z-score [6, 22]: -0.39 ± 1.4
